# Bioassay records from PubChem.
# M4 ag: human M4 muscarinic receptor agonists, primary screen, CHO-K1 cells, Fluo-8 calcium fluorescence; hit rate 0.14% among 360,000; AID 624127, 2012; activation, % at 3 µM; CHO-K1 hM4/Gqi5; vehicle 0%, full acetylcholine response 100%;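 active means activation above the run mean over all test wells plus 3 SD, cut at about 32% in these data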;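 further: peak over basal fluorescence ratio per well then scaled between controls; 0% = DMSO wells and 100% = acetylcholine at EC100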
# Target sequence (P08173 whole entry, looked up): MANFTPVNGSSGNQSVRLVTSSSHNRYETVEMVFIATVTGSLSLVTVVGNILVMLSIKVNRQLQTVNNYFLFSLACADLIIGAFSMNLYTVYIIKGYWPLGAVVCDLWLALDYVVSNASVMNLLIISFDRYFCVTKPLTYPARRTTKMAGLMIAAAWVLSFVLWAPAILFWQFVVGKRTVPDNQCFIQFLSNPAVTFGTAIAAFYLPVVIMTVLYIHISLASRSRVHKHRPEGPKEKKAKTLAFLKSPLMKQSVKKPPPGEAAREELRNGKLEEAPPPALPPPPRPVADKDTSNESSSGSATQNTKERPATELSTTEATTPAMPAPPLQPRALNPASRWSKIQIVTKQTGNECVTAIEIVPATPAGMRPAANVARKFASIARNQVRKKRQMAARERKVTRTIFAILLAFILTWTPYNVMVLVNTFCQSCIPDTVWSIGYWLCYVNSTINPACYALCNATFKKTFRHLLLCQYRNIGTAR
# M4 antag: human M4 muscarinic receptor antagonists, primary screen, CHO cells, Fluo-8 calcium fluorescence. Muscarinic acetylcholine receptor M4 (Homo sapiens), P08173. CHO-hM4 cells, ACh EC80. inhibition, % at 3 µM. hit rate 0.73% among 360,000;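 active means inhibition above its plate's cutoff, the mean inhibition of sample wells plus 3 SD, cut at about 27% in these data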;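 further: 0% = acetylcholine EC80 with DMSO and 100% = DMSO without agonist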
# CHO-K1 Ca antag: counter-screen for M1 antagonists: effect in parental CHO-K1 cells | inhibition, % at 3 µM | AID 602250 | ATP-induced calcium, Fluo-8 fluorescence | hit rate 0.6% among 360,000;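 active means inhibition above a per-plate cutoff, the plate's mean sample inhibition plus 3 SD, cut at about 24% in these data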;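 further: 0% = DMSO plus EC80 ATP and 100% = DMSO alone without ATP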
# M1 ag parental: counter-screen for M1 agonists: effect in parental CHO-K1 cells | Fluo-8 calcium fluorescence; scaled to maximal ATP response, vehicle zero | hit rate 0.48% among 360,000 | activation, % at 3 µM; in the data active means activation above about 15%;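 further: untransfected CHO-K1 host cells lacking M1 receptor as counterscreen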
# M1 PAM parental: nonselective calcium activators in parental CHO-K1 cells, primary screen, counter-screen for M1 PAM project, cell-based, Fluo-8 calcium fluorescence, full deck, 1536-well; activation, % at 3 µM; hit rate 0.02% among 360,000; AID 602247, 2012; ATP EC20; 0% at ATP EC20, 100% at ATP max;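 active means activation above the run cutoff, the mean activation of all test compounds plus 3 SD, cut at about 40% in these data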;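 further: peak over basal fluorescence ratio in a 140 s read after ATP addition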
# CHRM4 PAM: human M4 muscarinic receptor positive allosteric modulators, primary screen, CHO-K1 cells, Fluo-8 calcium fluorescence; Muscarinic acetylcholine receptor M4 (Homo sapiens), P08173; hit rate 0.4% among 360,000; CHO-K1 hM4/Gqi5, ACh EC20; 0% = ACh EC20, 100% = maximal ACh; activation, % at 3 µM;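 active means activation above its plate's cutoff, the mean activation of sample wells plus 3 SD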
# Active calls of the source: *. Sampled rows, rich in hits. Any-hit rate of the full collection: about 2%.
SMILES,M4 ag,M4 antag,CHO-K1 Ca antag,M1 ag parental,M1 PAM parental,CHRM4 PAM
CSCC(=O)NS(=O)(=O)c1ccc(C)cc1,1,6,28*,0,-17,-2
COC(=O)/C(=C\C=C\c1ccccc1)NC(=O)c1ccccc1,3,-4,29*,3,-9,6
O=C(NC(=O)N1CCN(C(c2ccccc2)c2ccccc2)CC1)c1ccccc1,0,30*,-11,1,12,-35
O=C(OCn1ncc(Cl)c(Cl)c1=O)c1cccc(C(F)(F)F)c1,3,58*,4,1,16,-17
COc1ccc(CC(=O)N/N=C(\C)CC(=O)NCc2ccco2)cc1OC,3,-6,-4,3,9,-10
O=C(CNCc1ccccc1Cl)Nc1ccc2c(c1)OCCO2,8,14,-11,4,21,5
COc1cc(C(=O)NCc2nnc(SCC(=O)N3CCCc4ccccc43)o2)cc(OC)c1OC,1,-5,-3,0,12,-1
CCCCN1CCC(CN2C(=S)NC[C@@H]2CC(C)C)CC1,0,-12,-2,1,18,10
COc1ccc(N=[N+]([O-])c2ccc(OC)cc2)cc1,-1,15,-13,0,15,0
O=C(Nc1ccc(Cl)c(C(F)(F)F)c1)c1ccncc1,29,-6,-5,14,5,-11
CCCCN(C)CCCN1C(=O)C2C(C(=O)Nc3cccc(OC)c3)C3C=CC2(O3)C1C(=O)NC1CCCCC1C (centres undefined),-1,2,-3,0,-18,-1
CC(Oc1ccc2c(-c3ccccc3)cc(=O)oc2c1)C(=O)NC(Cc1c[nH]c2ccc(O)cc12)C(=O)O (centres undefined),1,6,27*,3,-15,-4
O=Cc1ccc(-c2ccccc2C(=O)O)o1,1,2,29*,-1,-19,1
COc1ccc(CNC(=O)C(C)OC(=O)CCN2C(=O)C3CC=CCC3C2=O)cc1 (centres undefined),1,-9,2,1,2,1
NC(=O)c1nsc(C(=O)N(c2cccc(F)c2)C(C(=O)NCC2CCCO2)c2cccs2)c1N (centres undefined),3,2,4,16*,19,-4
C[C@H](CO)N1C[C@H](C)[C@@H](CN(C)C(=O)c2ccc(N3CCN(C)CC3)cc2)OCc2cnnn2CCCC1=O,1,-4,17,0,-5,3
CCCOc1ccc(C(=O)CCC(=O)NNC(=O)Cn2nc(C)cc2C)cc1,1,-10,-5,1,-3,-2
CCC1CCCCN1C(=O)c1cc(COc2ccc3ncccc3c2)on1 (centres undefined),22,5,27*,16*,-7,-12
CCN(CC)CCNC(=O)c1ccc(NC(=O)c2cc(S(=O)(=O)N3CCCCC3)ccc2C)cc1,1,69*,-16,2,8,-16
Cc1ccc(S(=O)(=O)N2CCOCC2)cc1C(=O)Nc1ccc2c(c1)OCCO2,4,-10,-5,0,-15,0
CCOC(=O)c1c(C)[nH]c(C(=O)OCC(=O)Nc2ccc(Cl)cn2)c1C,1,-7,-10,0,-21,17
FC(F)(F)c1cccc(CNC(=S)Nc2ccccc2)c1,12,1,27*,3,-8,-3
COCC(=O)N(C)C[C@H]1N[C@@](C)(C(=O)OC)[C@H]2C(=O)N(Cc3ccccc3)C(=O)[C@@H]12,0,-3,-6,0,-3,-5
